According to the supplement of paper PMC7184167:
Counter-ions that a name gives are not always drawn.

Tested on: replication-induced senescent mouse newborn dermal fibroblasts (NBF)
Test: relative cell viability of senescent cells (fraction); higher = less killing of senescent cells
Settings: 1 µM; 3 days
Method: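 Replication-induced senescent newborn mouse skin fibroblasts (NBFs) in 24-well plates were treated with a Selleck FDA-approved drug library at 1 µM for 3 days.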

First: C=CCNC1=C2C[C@@H](C)C[C@H](OC)[C@H](O)[C@@H](C)/C=C(\C)[C@H](OC(N)=O)[C@@H](OC)/C=C\C=C(/C)C(=O)NC(=CC1=O)C2=O [Tanespimycin (17-AAG)]
Second: CCC(C)(C)C(=O)O[C@H]1C[C@@H](C)C=C2C=C[C@H](C)[C@H](CC[C@@H]3C[C@@H](O)CC(=O)O3)[C@H]21 [Simvastatin]
The relative cell viability of the first is higher: 0.966 for the first, 0.965 for the second.

First: COc1ccc(Cl)cc1C(=O)NCCc1ccc(S(=O)(=O)NC(=O)NC2CCCCC2)cc1 [Glyburide (Glibenclamide)]
Second: Cc1cnc(C(=O)NCCc2ccc(S(=O)(=O)NC(=O)NC3CCCCC3)cc2)cn1 [Glipizide]
The relative cell viability of the first is higher: 1.02 for the first, 0.23 for the second.

First: Cc1nc(=O)c2cc(CN(C)c3ccc(C(=O)N[C@@H](CCC(=O)O)C(=O)O)s3)ccc2[nH]1 [Raltitrexed]
Second: O=C(O)C[C@H](O)C[C@H](O)/C=C/c1c(C2CC2)nc2ccccc2c1-c1ccc(F)cc1 [Pitavastatin Calcium]
The relative cell viability of the first is lower: 0.916 for the first, 1.08 for the second.

First: CCN(CCO)CCCOc1ccc2c(Nc3cc(CC(=O)Nc4cccc(F)c4)[nH]n3)ncnc2c1 [Barasertib (AZD1152-HQPA)]
Second: CN(C)C/C=C/C(=O)Nc1cc2c(Nc3ccc(F)c(Cl)c3)ncnc2cc1O[C@H]1CCOC1 [Afatinib (BIBW2992)]
The relative cell viability of the first is higher: 1 for the first, 0.539 for the second.

Compared with `NC(=O)C1CCCc2c1[nH]c1ccc(Cl)cc21` (stereo not drawn) [Selisistat (EX 527)], `COC(=O)[C@H](c1ccccc1Cl)N1CCc2sccc2C1` [Clopidogrel] is higher in relative cell viability: 0.498 for the first, 0.983 for the second.

Compared with `O=C(O)/C=C/c1ccc(Cn2ccnc2)cc1` [Ozagrel], `O=C(c1ccccc1)c1ccc2n1CCC2C(=O)O` (stereo not drawn) [Ketorolac] is lower in relative cell viability: 1.02 for the first, 0.977 for the second.

Going from `CCCc1nc2c(C)cc(-c3nc4ccccc4n3C)cc2n1Cc1ccc(-c2ccccc2C(=O)O)cc1` [Telmisartan] to `CC(C)(C)c1cc(NC(=O)Nc2ccc(-c3cn4c(n3)sc3cc(OCCN5CCOCC5)ccc34)cc2)no1` [Quizartinib (AC220)], the relative cell viability falls from 1.15 to 0.955.

First: CN(C)c1cc(NC(=O)CNC(C)(C)C)c(O)c2c1CC1CC3C(N(C)C)C(=O)C(C(N)=O)=C(O)C3(O)C(=O)C1=C2O (stereo not drawn) [Tigecycline]
Second: CC(C)OC(=O)C(C)(C)Oc1ccc(C(=O)c2ccc(Cl)cc2)cc1 [Fenofibrate]
The relative cell viability of the first is lower: 0.694 for the first, 1.06 for the second.

First: CN1CCC(=C2c3ccccc3CCc3sccc32)CC1 [Pizotifen Malate]
Second: CC(C)c1cc(C(=O)N2Cc3ccc(CN4CCN(C)CC4)cc3C2)c(O)cc1O
The relative cell viability of the first is lower: 0.0212 for the first, 0.0951 for the second.

First: COCC[n+]1c2c(n(Cc3cnccn3)c1C)C(=O)c1ccccc1C2=O [YM155 (Sepantronium Bromide)]
Second: COc1cc2c(Oc3ccc4[nH]c(C)cc4c3F)ncnc2cc1OCCCN1CCCC1 [Cediranib (AZD2171)]
The relative cell viability of the first is lower: 0.187 for the first, 0.269 for the second.

Compared with `COc1cc2nc(N(C)CCCNC(=O)C3CCCO3)nc(N)c2cc1OC` (stereo not drawn) [Alfuzosin HCl], `Cc1nc2n(c(=O)c1CCN1CCC(c3noc4cc(F)ccc34)CC1)CCCC2O` (stereo not drawn) [Paliperidone] is higher in relative cell viability: 0.96 for the first, 1.04 for the second.

Going from `CCN(CC)CC#CCOC(=O)C(O)(c1ccccc1)C1CCCCC1` (stereo not drawn) [Oxybutynin] to `CC(C)CN(C[C@@H](O)[C@H](Cc1ccccc1)NC(=O)O[C@H]1CCOC1)S(=O)(=O)c1ccc(N)cc1` [Amprenavir], the relative cell viability rises from 0.938 to 1.06.

Going from `Cn1cnc([N+](=O)[O-])c1Sc1ncnc2[nH]cnc12` [Azathioprine] to `CC(C)OC(=O)OCOP(=O)(CO[C@H](C)Cn1cnc2c(N)ncnc21)OCOC(=O)OC(C)C` [Tenofovir Disoproxil Fumarate], the relative cell viability falls from 0.986 to 0.84.

First: OCCN(CCO)c1nc(N2CCCCC2)c2nc(N(CCO)CCO)nc(N3CCCCC3)c2n1 [Dipyridamole]
Second: CCn1cc(C(=O)O)c(=O)c2cc(F)c(N3CCN(C)CC3)cc21 [Pefloxacin Mesylate]
The relative cell viability of the first is higher: 1 for the first, 0.993 for the second.

Compared with `Clc1cccc(Cl)c1NC1=NCCN1` [Clonidine HCl], `CC(C(=O)O)c1cccc(C(=O)c2ccccc2)c1` (stereo not drawn) [Ketoprofen] is lower in relative cell viability: 1.04 for the first, 0.757 for the second.

Compared with `O=C1[C@H](CC[C@H](O)c2ccc(F)cc2)[C@@H](c2ccc(O)cc2)N1c1ccc(F)cc1` [Ezetimibe], `COc1ccccc1OCC(O)CO` (stereo not drawn) [Guaifenesin] is higher in relative cell viability: 0.901 for the first, 1.12 for the second.

`NC(=O)c1cnccn1` [Pyrazinamide] was tested, and the relative cell viability was 1.17.
